Test [1] can be described thus: CCTE_Shafer_MEA_dev_bursting_electrodes_number: CCTE's Neural Network Formation Assay for Number of Bursting Electrodes, Shafer Lab (AID 2284043; active means hit-call score of the fitted dose curve at least 0.9, where 1 is the maximum). The essentials:
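Primary rat cortical neurons plated on 16-electrode MEA wells, exposed from day 0 with compound renewed at DIV 5 and 9. Electrodes bursting ≥1 burst per 2 min counted on days 5, 7, 9 and 12; trapezoidal AUC across days, fitted for loss versus DMSO.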

A short description of test [2]: CCTE_Shafer_MEA_dev_per_burst_interspike_interval: CCTE's Neural Network Formation Assay for Burst Interspike Interval, Shafer Lab (AID 2284044).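 Further: mean spike spacing inside bursts as AUC over recordings on days 5 7 9 12.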 The essentials:
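Rat cortical primary cultures, 16 electrodes/well; compound from plating, renewed with full media change DIV 5 and 9. Spikes via adaptive detector; per-burst ISI well-mean over active bursting electrodes; AUC of DIV 5/7/9/12 recordings; loss-direction fit vs DMSO.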

Test [3] can be described thus: CCTE_Shafer_MEA_dev_burst_duration_mean: CCTE's Neural Network Formation Assay for Mean Burst Duration, Shafer Lab (AID 2284045). The essentials:
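Primary rat cortical neurons on 48-well 16-electrode MEA plates, exposed from day 0 with renewal at DIV 5 and 9; spontaneous activity recorded on days 5, 7, 9, 12. Well-mean burst duration across bursting electrodes, collapsed as trapezoidal AUC; DMSO baseline.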

Test [4] can be described thus: CCTE_Shafer_MEA_dev_interburst_interval_mean: CCTE's Neural Network Formation Assay for Mean Interburst Interval, Shafer Lab (AID 2284046).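 Further: curve fitted for decrease in interburst interval relative to DMSO.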 The method in brief: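 Developing rat cortical networks on 48-well MEAs receive compound from the day of plating. Burst intervals from each active electrode are averaged per well, and AUC over the recording days is fitted in the negative direction against DMSO.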

The nature of test [5]: CCTE_Shafer_MEA_dev_inter_network_spike_interval_mean: CCTE's Neural Network Formation Assay for Mean Inter-network Spike Interval, Shafer Lab (AID 2284047). The essentials: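 Rat cortical cultures, 1.5 x 10^5 cells/well on 48-well MEA plates; continuous exposure days 0–12, medium and compound refreshed DIV 5, 9. Mean time between consecutive network-spike peaks; AUC across DIV 5/7/9/12; DMSO baseline, negative fitting direction.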

Test [6] is described as follows: CCTE_Shafer_MEA_dev_network_spike_number: CCTE's Neural Network Formation Assay for Number of Network Spikes, Shafer Lab (AID 2284048). The essentials:
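Primary rat cortical neurons on PEI/laminin 48-well MEA plates, dosed from plating day 0 for 12 days, renewed at DIV 5 and 9. Network spike counts recorded DIV 5, 7, 9, 12, collapsed as trapezoidal AUC; DMSO baseline.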

Test [7] can be described thus: CCTE_Shafer_MEA_dev_network_spike_peak: CCTE's Neural Network Formation Assay for Mean Number of Electrodes in Network Spike, Shafer Lab (AID 2284049). The method in brief:
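Network-spike peak electrode count from recordings on days 5, 7, 9 and 12 was combined as trapezoidal area under the curve. Rat cortical cultures were treated continuously from plating, with compound renewed at each feed (DIV 5, 9); fits versus DMSO.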

A short description of test [8]: CCTE_Shafer_MEA_dev_spike_duration_mean: CCTE's Neural Network Formation Assay for Mean Spike Duration, Shafer Lab (AID 2284051).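 Further: mean network spike duration pooled as area under curve over DIV 5 to 12 recordings.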 The method in brief:
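Readout is the average length of network spikes, clustered firing across electrodes, summed over DIV 5, 7, 9 and 12 as area under the curve. Neurons from rat cortex developed networks on MEA plates under continuous 12-day exposure.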

The nature of test [9]: CCTE_Shafer_MEA_dev_network_spike_duration_std: CCTE's Neural Network Formation Assay for Standard Deviation of Network Spike Duration, Shafer Lab (AID 2284052).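 Further: area under curve of spike duration SD across recording days 5 to 12; hits are decreases in network spike duration SD versus DMSO vehicle.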 The method in brief:
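Read-out is the trapezoidal area-under-the-curve across recordings made on days 5, 7, 9 and 12, fitted in the negative direction against DMSO baseline. Neurons were primary rat cortical cells treated from day 0, with treatment renewed at each feed.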

Test [10] can be described thus: CCTE_Shafer_MEA_dev_per_network_spike_spike_number_mean: CCTE's Neural Network Formation Assay for Mean Number of Spikes in a Network Spike, Shafer Lab (AID 2284053). The essentials:
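Continuous twelve-day exposure of developing rat cortical networks grown over 16 microelectrodes per well; spontaneous firing is captured at four time points, and the per-network-spike spike number is integrated over development by trapezoidal AUC.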

Test [11] in a line: CCTE_Shafer_MEA_dev_per_network_spike_spike_percent: CCTE's Neural Network Formation Assay for Percent of Spikes in a Network Spike, Shafer Lab (AID 2284054). The essentials:
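Rat primary cortical neurons were grown on 48-well MEA plates (16 electrodes/well), exposed from plating day 0 through day 12, with treatment renewed on DIV 5 and 9. Percent of spikes within 0.05 s network-spike peaks was measured, summarised as AUC across days 5, 7, 9, 12.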

Test [12] in a line: CCTE_Shafer_MEA_dev_LDH: CCTE's Lactate Dehydrogenase Assay for Cytotoxicity in the Neural Network Formation Assay, Shafer Lab (AID 2284068; active means hit-call score of the fitted dose curve at least 0.9, where 1 is the maximum;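 further: exposure for twelve days from plating with re-dosing on DIV 5 and 9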). The essentials: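 Cytotoxicity companion to network-formation recordings: rat cortical neurons received compound over 12 days of development, re-dosed at DIV 5 and 9 feeds. Viability was inferred from LDH enzyme activity relative to DMSO.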

Test [13] in a line: CCTE_Shafer_MEA_dev_AB: CCTE's Alamar Blue Assay for Cytotoxicity in the Neural Network Formation Assay, Shafer Lab (AID 2284083; active means hit-call score of the fitted dose curve at least 0.9, where 1 is the maximum;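 further: resazurin reduction fluorescence as viability of cultured neurons; twelve days of exposure from plating with re-dosing on DIV 5 and 9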). The method in brief: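 Fluorescent resazurin reduction serves as the viability read-out, with DMSO as negative control and baseline. Cells were primary rat cortical neurons grown on MEA plates and dosed from day 0 to day 12, treatment renewed on DIV 5 and 9.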

Test [14] can be described thus: CCTE_Shafer_MEA_dev_mutual_information_norm: CCTE's Neural Network Formation Assay for Mutual Information Normalization, Shafer Lab (AID 2284091). The essentials: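 Primary rat cortical neurons on PEI-coated 48-well MEA plates, 1.5 x 10^5 cells/well, exposed from day 0 through day 12 with re-dosing at DIV 5 and 9. Mutual information between electrodes recorded days 5, 7, 9, 12; trapezoidal AUC, loss-of-signal fit versus DMSO.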

Test [15] is described as follows: CCTE_Shafer_MEA_dev_correlation_coefficient_mean: CCTE's Neural Network Formation Assay for Mean Correlation Coefficient, Shafer Lab (AID 2284093). The method in brief:
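Read-out: well-mean correlation coefficient of spike trains between electrode pairs, collapsed over four recording days as trapezoidal area-under-the-curve. Developing rat cortical neuron networks grown on MEAs received test chemical continuously from plating.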

Test [16] in a line: TAMU_PeakParms_SingleDonor1434_Chronotropy: Texas A&M University (TAMU) 1.5-hr Human Induced Pluripotent Stem Cell (iPSC)-derived Cardiomyocytes Calcium (Ca+2) Flux Assay for Cardiotoxicity: Chronotropy (changes in peak frequency) (AID 2284217). The following applies: actives raise or lower the signal. The essentials:
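Beat frequency of single-donor iPSC cardiomyocytes was recorded through a calcium-sensitive dye 1.5 hours after exposure to four concentrations up to 100 uM. An EC05 point of departure was derived.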

A short description of test [17]: TAMU_HCS_1.5hr_SingleDonor1434_Cytotoxicity: Cytotoxicity Assessment using High-content Screening (HCS) Fluorescent Imaging for the Texas A&M University (TAMU) 1.5-hr Human Induced Pluripotent Stem Cell (iPSC)-derived Cardiotoxicity Assay (AID 2284234; active means hit-call score of the fitted dose curve at least 0.9, where 1 is the maximum). The essentials:
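Human iPSC-derived cardiomyocytes dosed at 0.2, 1, 10, 100 uM final (0.5% DMSO) for 90 min at 37 C. Hoechst 33342-stained nuclei counted by 10x high-content imaging; POD is EC10, a 10% drop in total cell count versus DMSO.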

The nature of test [18]: TAMU_PeakParms_SingleDonor1434_Asystole: Texas A&M University (TAMU) 1.5-hr Human Induced Pluripotent Stem Cell (iPSC)-derived Cardiomyocytes Calcium (Ca+2) Flux Assay for Cardiotoxicity: Asystole (quiescence of beating) (AID 2284328; active means hit-call score of the fitted dose curve at least 0.9, where 1 is the maximum). The essentials: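 Donor 1434 iPSC-cardiomyocytes exposed 90 min at 37C, 5% CO2, to 0.2, 1, 10 and 100 uM in 0.5% DMSO. Ca2+ dye fluorescence gave average peak frequency; POD is EC95, a 95% beat-rate drop versus controls.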

Inconclusive results are not listed. Activity calls are given as the source filed them. How the source made its calls, unless noted: active means hit-call score of the fitted dose curve at least 0.9, where 1 is the maximum; inactive means score below 0.9.

1 compound from PubChem BioAssay (EPA / NIEHS) can be followed below.

The term AC50 denotes the concentration at which the activity in the assay is half-maximal.

Take `c1ccc2cc3c(cc2c1)-c1cccc2cccc-3c12`: the call in [1], in test [2], in test [3], in [4], in [5] and in [6] was inactive. In addition, the call in test [7], in test [8], in test [9], in [10], in test [11] and in test [12] was inactive. For the same compound, the result in test [13], in test [14], in test [15], in [17] and in [18] was inactive. For the same compound, the AC50 in test [16] is 9.92 µM (active).
